# Laboratory results from PubChem BioAssay (EPA / NIEHS).
# Several values for one entry are separate records, joined by “and”; a condition that tells them apart may be missing. Identical values can stand only once. Some compounds were tested as several samples or in several runs, with calls that do not always agree. Activity calls are given as the source filed them. The calls were made as follows: active = hit-call score of the fitted dose curve at least 0.9, where 1 is the maximum; inactive = score below 0.9.
# How the values were obtained:
# [1] = ATG_NFI_CIS: Attagene CIS-FACTORIAL HepG2 Assay for human Nuclear Factor I (NFI) (AID 2282989); conditions: HepG2 cis-regulatory reporter, NFI response element transcription; actives raise or lower the signal
# Procedure, shortened: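 Transient MRTU transfection of HepG2 → 24 h chemical dosing → total RNA, oligo(dT) RT → PCR, 6-FAM primer extension, HpaI cut → capillary electrophoresis. Endpoint fitted bidirectionally relative to DMSO.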
# [2] = target: Myc proto-oncogene protein (Homo sapiens) (UniProt P01106); assay: ATG_Myc_CIS: Attagene CIS-FACTORIAL HepG2 Assay for human Myelocytomatosis (Myc) Proto-Oncogene Transcription Factor (AID 2282990); conditions: HepG2, Attagene cis-reporter transcription factor activity; actives raise or lower the signal
# Procedure, shortened: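 Cells of the HepG2 human liver line bear multiple cis-driven reporter transcription units. Reporter mRNA after 24 h exposure is reverse-transcribed, amplified, labelled and resolved by capillary electrophoresis, with gain- or loss-of-signal fitting relative to DMSO.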
# [3] = ATG_NF_kB_CIS: Attagene CIS-FACTORIAL HepG2 Assay for human Nuclear Factor Kappa B (NF-kB) (AID 2282991); conditions: HepG2 Attagene cis-factorial NF-kB reporter mRNA; actives raise or lower the signal
# Procedure, shortened: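 Multiplexed cis-reporter assay in transiently transfected HepG2. 24 h treatment; RNA isolated, RT-PCR, labelled fragments resolved by CE. DMSO baseline.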
# [4] = ATG_NRF2_ARE_CIS: Attagene CIS-FACTORIAL HepG2 Assay for human Nuclear Factor Erythroid 2 Related Factor 2 (NFR2) response to Antioxidant Response Elements (ARE) (AID 2282992); conditions: HepG2 Attagene ARE/NRF2 reporter, transcription factor activity; actives raise or lower the signal;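 as to AC50: reporter mRNA level measured by RT-PCR and capillary electrophoresis fluorescence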
# Procedure, shortened: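 Fluorescence intensity of reporter-specific cDNA fragments, separated by capillary electrophoresis, reflects mRNA induction in transfected HepG2 cells at 24 h. Activity is fitted bidirectionally, DMSO serving as baseline.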
# [5] = ATG_Oct_MLP_CIS: Attagene CIS-FACTORIAL HepG2 Assay for human Octamer-Binding Transcription Factor (Oct) (AID 2282993); conditions: HepG2 Attagene cis-factorial Oct reporter, mRNA; actives raise or lower the signal
# Procedure, shortened: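 Transient MRTU transfection of HepG2 → 24 h compound treatment → RNA isolation, reverse transcription, PCR → 6-FAM primer extension, HpaI digest → capillary electrophoresis. Activity fitted both directions against DMSO.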
# [6] = target: Cellular tumor antigen p53 (Homo sapiens) (UniProt P04637); assay: ATG_p53_CIS: Attagene CIS-FACTORIAL HepG2 Assay for human p53 Transcription Factor (AID 2282994); conditions: HepG2 p53 cis-element reporter, Attagene mRNA; actives raise or lower the signal
# Procedure, shortened: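 Transiently transfected HepG2 (multiple cis reporter transcription units); exposure 24 h; reporter RNA via RT-PCR, 6-FAM extension, 2 h HpaI digest at 37 C, CE detection; DMSO baseline.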
# [7] = target: Nuclear respiratory factor 1 (Homo sapiens) (UniProt Q16656); assay: ATG_NRF1_CIS: Attagene CIS-FACTORIAL HepG2 Assay for human Nuclear Respiratory Factor 1 (NRF1) Orphan Gene (AID 2282987); conditions: HepG2 NRF1 cis-element reporter, Attagene multiplex; actives raise or lower the signal
# Procedure, shortened: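 Human hepatoma HepG2 cells carrying transfected promoter-regulated reporter units were incubated with test chemicals for 24 h. Reporter transcripts were measured by RT-PCR plus capillary electrophoresis, and endpoints derived by bidirectional fitting with DMSO as baseline.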
# [8] = BSK_3C_TissueFactor: BioMAP Diversity Plus: 3C Assay for Tissue Factor Biomarker Activity (AID 2282997); conditions: BioMAP 3C HUVEC, tissue factor biomarker readout; actives raise or lower the signal
# Procedure, shortened: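 HUVEC, 3C system, 24 h post-dose; Tissue Factor by ELISA; bidirectional fit vs DMSO baseline.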
# [9] = BSK_3C_uPAR: BioMAP Diversity Plus: 3C Assay for Urokinase-type plasminogen activator receptor (uPAR) Biomarker Activity (AID 2282998); conditions: BioMAP 3C HUVEC, uPAR biomarker ELISA; actives raise or lower the signal
# Procedure, shortened: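 ELISA readout of uPAR on human vascular endothelium (umbilical vein primary cells), taken 24 h after chemical dosing. Increases and decreases are both fitted relative to DMSO vehicle.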
# [10] = BSK_3C_VCAM1: BioMAP Diversity Plus: 3C Assay for Vascular cell adhesion molecule 1 (VCAM1) Biomarker Activity (AID 2282999); conditions: BioMAP 3C HUVEC, VCAM1 ELISA, cytokine-stimulated; actives raise or lower the signal
# Procedure, shortened: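 Activity fitted in both directions relative to DMSO, with ELISA measurement of the surface marker on primary HUVEC (3C) at 24 h post-treatment; parallel SRB staining (0.1% SRB, TCA-fixed, 560 nm) flagged overt cytotoxicity.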
# Sequence of Myc proto-oncogene protein (Homo sapiens) (P01106 whole entry, looked up): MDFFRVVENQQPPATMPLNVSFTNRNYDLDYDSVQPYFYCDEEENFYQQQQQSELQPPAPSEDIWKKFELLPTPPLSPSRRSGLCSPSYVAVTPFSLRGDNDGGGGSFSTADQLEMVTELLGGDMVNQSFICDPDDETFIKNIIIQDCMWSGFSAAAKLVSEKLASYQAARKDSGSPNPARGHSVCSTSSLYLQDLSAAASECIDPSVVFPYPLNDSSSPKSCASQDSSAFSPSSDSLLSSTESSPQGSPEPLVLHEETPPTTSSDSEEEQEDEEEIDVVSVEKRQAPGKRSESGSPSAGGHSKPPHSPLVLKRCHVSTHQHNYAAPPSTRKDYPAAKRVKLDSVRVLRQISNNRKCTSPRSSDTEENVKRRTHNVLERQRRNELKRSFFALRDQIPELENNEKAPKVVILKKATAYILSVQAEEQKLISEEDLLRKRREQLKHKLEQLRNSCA
# Sequence of Cellular tumor antigen p53 (Homo sapiens) (P04637 whole entry, looked up): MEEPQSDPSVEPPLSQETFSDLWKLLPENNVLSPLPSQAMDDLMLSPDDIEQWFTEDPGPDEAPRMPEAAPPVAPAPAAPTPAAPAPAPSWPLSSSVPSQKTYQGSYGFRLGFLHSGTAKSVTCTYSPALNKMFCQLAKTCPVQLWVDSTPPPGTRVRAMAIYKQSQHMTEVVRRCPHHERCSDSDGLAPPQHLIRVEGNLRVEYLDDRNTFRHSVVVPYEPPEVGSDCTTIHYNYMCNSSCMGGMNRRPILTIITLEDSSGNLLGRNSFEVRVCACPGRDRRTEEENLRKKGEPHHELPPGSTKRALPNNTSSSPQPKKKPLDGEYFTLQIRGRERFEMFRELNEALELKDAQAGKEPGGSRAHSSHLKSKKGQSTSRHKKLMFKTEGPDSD
# Sequence of Nuclear respiratory factor 1 (Homo sapiens) (Q16656 whole entry, looked up): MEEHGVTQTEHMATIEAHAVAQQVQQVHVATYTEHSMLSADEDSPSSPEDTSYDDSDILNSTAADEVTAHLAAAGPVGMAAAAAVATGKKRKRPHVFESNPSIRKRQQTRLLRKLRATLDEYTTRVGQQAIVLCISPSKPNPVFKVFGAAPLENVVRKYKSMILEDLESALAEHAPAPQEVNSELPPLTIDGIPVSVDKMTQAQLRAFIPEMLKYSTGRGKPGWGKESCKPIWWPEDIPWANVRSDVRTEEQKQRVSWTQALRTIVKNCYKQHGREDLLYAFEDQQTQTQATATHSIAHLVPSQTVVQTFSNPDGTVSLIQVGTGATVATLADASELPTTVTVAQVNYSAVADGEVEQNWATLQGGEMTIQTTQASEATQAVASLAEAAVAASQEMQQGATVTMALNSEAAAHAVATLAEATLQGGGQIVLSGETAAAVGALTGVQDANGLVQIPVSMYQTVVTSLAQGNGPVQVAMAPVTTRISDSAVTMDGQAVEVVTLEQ
compound,measurement,setting,value
CC(C)=CCCC(C)=CC(=O)O,outcome,[1],inactive
same,outcome,[2],inactive
same,outcome,[3],inactive
same,outcome,[4],inactive
same,outcome,[5],inactive
same,outcome,[6],inactive
NC(=O)NC(N)=O,outcome,[7],inactive
same,outcome,[2],inactive
same,outcome,[4],inactive
same,outcome,[5],inactive
same,outcome,[6],inactive
COc1ccc(OC)cc1,outcome,[7],inactive
same,outcome,[2],inactive
same,outcome,[3],inactive
same,outcome,[4],inactive
same,outcome,[5],inactive
same,outcome,[6],inactive
C#C[C@]1(O)CC[C@H]2[C@@H]3CCc4cc(O)ccc4[C@H]3CC[C@@]21C,AC50,[1],26.4 µM (active) and 72.3 µM (active) and 48.5 µM (active)
same,outcome,[1],inactive
same,AC50,[2],146 µM (active) and 61.6 µM (active)
same,outcome,[2],inactive
same,AC50,[3],162 µM (active)
same,outcome,[3],inactive
same,AC50,[5],27.1 µM (active) [middle of 4 runs]
same,outcome,[5],inactive
same,AC50,[6],30 µM (active) [middle of 4 runs]
same,outcome,[6],inactive
same,AC50,[8],5.38 µM (active)
same,AC50,[9],6.34 µM (active)
same,outcome,[10],inactive
CC(=O)CCc1ccc(O)cc1,outcome,[7],inactive
same,outcome,[2],inactive
same,outcome,[3],inactive
same,outcome,[5],inactive
same,outcome,[6],inactive
C1=COCCC1,outcome,[2],inactive
same,outcome,[3],inactive
same,outcome,[4],inactive
same,outcome,[5],inactive
CCCCOC(=O)C(C)OC(=O)CCC (configuration not stated),outcome,[2],inactive
same,outcome,[3],inactive
same,outcome,[4],inactive
same,outcome,[5],inactive
same,outcome,[6],inactive
c1ccc(OCCOc2ccccc2)cc1,outcome,[1],inactive
same,outcome,[2],inactive
same,outcome,[3],inactive
same,outcome,[4],inactive
same,AC50,[8],1.24 µM (active) and 1.4 µM (active)
same,outcome,[9],inactive
same,outcome,[10],inactive
CCCCCCCCCO,outcome,[2],inactive
same,outcome,[5],inactive
same,outcome,[6],inactive
CC(=O)c1ccc(O)cc1,outcome,[1],inactive
same,outcome,[2],inactive
same,outcome,[3],inactive
same,outcome,[4],inactive
same,outcome,[5],inactive
same,outcome,[6],inactive
CN(C)C,outcome,[1],inactive
same,outcome,[2],inactive
same,outcome,[4],inactive
same,outcome,[5],inactive
same,outcome,[6],inactive
O=S(=O)(O)C(F)(F)C(F)(F)OC(F)(F)C(F)(F)F,outcome,[8],inactive
same,outcome,[9],inactive
same,outcome,[10],inactive
CC1=CCC(C(C)C)=CC1,outcome,[1],inactive
same,outcome,[2],inactive
same,outcome,[4],inactive
same,outcome,[5],inactive
same,outcome,[6],inactive
C=CC(C)CCCC(C)(C)O (configuration not stated),outcome,[1],inactive
same,outcome,[2],inactive
same,outcome,[3],inactive
same,outcome,[5],inactive
same,outcome,[6],inactive
[Na+],outcome,[1],inactive
same,outcome,[2],inactive
same,outcome,[3],inactive
same,outcome,[4],inactive
same,outcome,[6],inactive
CCCC1CCOC(C)S1 (configuration not stated),outcome,[2],inactive
same,outcome,[3],inactive
same,outcome,[4],inactive
CCCCCCCCCOS(=O)(=O)O,outcome,[1],inactive
same,outcome,[2],inactive
same,outcome,[5],inactive
same,outcome,[6],inactive
CCCCN(CCO)CCO,outcome,[1],inactive
same,outcome,[2],inactive
same,outcome,[3],inactive
same,outcome,[4],inactive
same,outcome,[5],inactive
same,outcome,[6],inactive
same,outcome,[8],inactive
same,outcome,[9],inactive
same,outcome,[10],inactive
CCCCCCCC(=O)N(C)C,outcome,[1],inactive
same,outcome,[2],inactive
same,outcome,[4],inactive
same,outcome,[5],inactive
same,outcome,[6],inactive
CC(=O)OC(C)(C)C1CC=C(C)CC1 (configuration not stated),outcome,[1],inactive
same,outcome,[2],inactive
same,outcome,[4],inactive
same,outcome,[5],inactive
same,outcome,[6],inactive
same,AC50,[8],29.8 µM (active)
same,AC50,[9],32.3 µM (active)
same,outcome,[10],inactive
O=C(O)C(F)(F)OC(F)(F)C(F)(F)OC(F)(F)C(F)(F)C(F)(F)C(F)(F)F,outcome,[8],inactive
same,AC50,[9],38.7 µM (active)
same,outcome,[9],inactive
same,outcome,[10],inactive
CCCCCC1C(=O)CCC1CC(=O)OC (configuration not stated),outcome,[1],inactive
same,outcome,[2],inactive
same,outcome,[4],inactive
same,outcome,[5],inactive
same,outcome,[6],inactive
CC(C)CCOC(=O)CC(C)C,outcome,[1],inactive
same,outcome,[2],inactive
same,outcome,[3],inactive
same,outcome,[5],inactive
C=C(C)C(=O)OCCC(F)(F)C(F)(F)C(F)(F)C(F)(F)C(F)(F)C(F)(F)C(F)(F)C(F)(F)F,outcome,[8],inactive
same,outcome,[9],inactive
same,outcome,[10],inactive
O=C(O)C(F)(F)C(F)(F)C(F)(F)C(F)(F)C(F)(F)C(F)(F)C(F)(F)C(F)F,outcome,[8],inactive
same,outcome,[9],inactive
same,outcome,[10],inactive
CC(O)COCC(C)O (configuration not stated),outcome,[2],inactive
same,outcome,[3],inactive
same,outcome,[4],inactive
same,outcome,[5],inactive
NS(=O)(=O)c1cc(C(=O)O)c(NCc2ccco2)cc1Cl,outcome,[2],inactive
same,outcome,[5],inactive
[O-]/[N+](=N\O)c1ccccc1,outcome,[1],inactive
same,outcome,[2],inactive
same,AC50,[4],17.3 µM (active)
same,outcome,[6],inactive
[Cu+],outcome,[2],inactive
same,AC50,[4],2.29 µM (active)
same,outcome,[5],inactive
CCOC(=O)CC(C)C,outcome,[1],inactive
same,outcome,[2],inactive
same,outcome,[5],inactive
OCC(F)(OC(F)(F)C(F)(OC(F)(F)C(F)(F)C(F)(F)F)C(F)(F)F)C(F)(F)F (configuration not stated),outcome,[8],inactive
same,outcome,[9],inactive
same,AC50,[10],3.72 µM (active)
same,outcome,[10],inactive
CC(=O)N(C)C,outcome,[2],inactive
same,outcome,[5],inactive
same,outcome,[6],inactive
O=S(=O)(O)CCCN1CCOCC1,outcome,[1],inactive
same,outcome,[2],inactive
same,outcome,[5],inactive
same,outcome,[6],inactive
CCCCCCCOC(C)=O,outcome,[2],inactive
same,outcome,[4],inactive
same,outcome,[5],inactive
same,outcome,[6],inactive
